# Bioassay records deposited in PubChem by National Center for Advancing Translational Sciences (NCATS).
# Only some compounds are listed: those with a hit (about 19% of all), similar ones and a draw of the others.
# HT1080NT lethal: kills 2HG-producing HT-1080-NT fibrosarcoma cells; HT-1080-NT fibrosarcoma viability, CellTiter-Glo ATP luminescence, 48 h; Potency, µM (series often up to 46.1 µM), without a hit: at the highest dose activity, negative = less viability, most hits filed as cytotoxic; actives 1.6% (n = 360,000); AID 686970;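 note: NT is the 2HG producing partner of a matched IDH1 knockdown line; potency is the fitted concentration of half-maximal effect; 0% = DMSO-treated cells and -100% = media-only wells without cells; nearly all actives have a fitted effect of over 55% in size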
#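 Viability of the 2HG-overproducing fibrosarcoma line after 48 hours of compound exposure at 37 degrees C was determined by luminescence with CellTiter-Glo, and concentration-effect curves were then fitted and categorized.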
# HT1080 IDH1KD tx: HT-1080 IDH1 knockdown cell toxicity (counter line); HT-1080 IDH1 knockdown viability, ATP luminescence, 48 h; Potency, µM (series often up to 46.1 µM), for inactives: at the highest dose activity, negative = toxicity, usual class: cytotoxic; actives 2% (n = 360,000);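 note: potency is the fitted concentration of half-maximal effect; 0% = DMSO wells and -100% = cell-free medium wells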
#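 Knockdown cells (IDH1KD HT-1080) received compounds 2 h after plating at 750 cells/well and were kept 48 h at 37 °C in 5% FBS RPMI. A CellTiter-Glo luminescence read gave % activity for curve fitting.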
# TDP1 cell noCPT: qHTS for Inhibitors of human tyrosyl-DNA phosphodiesterase 1 (TDP1): qHTS in cells in absence of CPT; DT40 Tdp1-/- hTDP1 cells, no CPT, ATP luminescence, 48 h; AID 686978, 2013; actives 15% (n = 420,000); Potency, µM (series often up to 46.2 µM), inactives show top-dose activity change, negative = growth inhibition, most hits filed as inhibitors; note: potency is the fitted concentration of half-maximal effect; nearly all actives have a fitted effect of over 55% in size
#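 Growth of hTDP1-complemented DT40 Tdp1-knockout cells is measured by ATP luminescence after at least 48 hr compound exposure at 37 °C, with DMSO substituting for the 20 nM CPT used in the parallel screen.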
# IL1B secr inh: blocks inflammasome-driven IL-1 beta release; activity change, % at 57.5 µM; THP-1 LPS/ATP IL-1B secretion, AlphaLISA, 16 h; hits give low values; actives 4.7% (n = 360,000); in the data active = activity change below about -50%; inconclusive = mostly about -30% to -49%
#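 THP-1 cells pretreated 1 hr with compounds (up to 57.5 uM final), then stimulated with LPS (250 ng/mL final) plus ATP (1.25 mM final); secreted IL-1B measured by AlphaLISA after 16 hr, decreased signal indicating inhibition.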
# DT40 TDP1 CPT: growth inhibition of DT40 Tdp1-/-;hTDP1 cells with camptothecin (screen for TDP1 inhibitors) | chicken DT40 Tdp1-/-;hTDP1 cells + 20 nM CPT, ATP luminescence, 48 h | Potency, µM (series often up to 46.2 µM), inactives show at the top dose activity change, negative = growth inhibition, usual class: inhibitors | actives 12% (n = 420,000) | AID 686979; note: potency is the fitted concentration of half-maximal effect; nearly all actives have a fitted effect of over 55% in size
#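 Chicken DT40 Tdp1-/- cells stably complemented with human TDP1 were seeded at 400 cells/well in medium containing 20 nM camptothecin, exposed to pin-transferred compounds, and grown at 37 °C for at least 48 hr. Viability was read as ATP luminescence.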
# * hit, by the source's call; i = inactive; u = inconclusive; x = not tested or not shown; [ ] = another dose, or the depositor's remark. Unless noted, calls come from the whole dose curve; as a rule, active = well fitted curve in the direction sought with a large enough effect; inconclusive = small, poorly fitted or top-dose-only effect, or another doubt; inactive = no such curve, though single readings can be large; an effect the other way counts as inactive or inconclusive. Unless noted, % is set by controls: 0 for no effect and ±100 for the full control effect.
SMILES,HT1080NT lethal,HT1080 IDH1KD tx,TDP1 cell noCPT,IL1B secr inh,DT40 TDP1 CPT
Cc1cc(-c2n[nH]c(=S)n2/N=C/c2c[nH]c3ccccc23)n[nH]1,2.0%,2.6%,u,3.0,2.8%
Cc1ccc(S(=O)(=O)N(C)C)cc1NC(=O)C(C)N(C)Cc1sccc1C (configuration not stated),-0.4%,-14.1%,20.6µM*,u,18.4µM*
COc1ccc(-n2c(C)nnc2SCC(=O)N2CCOCC2)cc1,8.6%,4.9%,1.6%,9.1,22.9%
CCCCOc1ccccc1-c1ccccc1CN1[C@@H](C(C)C)COCCS1(=O)=O,u,u,18.4µM*,16.5,16.4µM*
NNc1cc([N+](=O)[O-])cc2c1C(=O)N(Cc1ccccc1)S2=O (configuration not stated),-1.3%,10.8%,-3.7%,-3.7,-27.6%
O=C(OCc1cccc(C(F)(F)F)c1)c1cc([N+](=O)[O-])ccc1N1CCOCC1,-14.9%,-21.9%,u,-59.9*,u
CN1C(=O)N(C)C2=NNC=NC2(O)C1=O (configuration not stated),x,x,2.1%[9.04 µM],x,2.9%[9.04 µM]
OC(COc1ccccc1)CN(Cc1ccccc1)CC(O)COc1ccccc1 (configuration not stated),u,u,20.6µM*,-52.7*,16.4µM*
O=C(c1ccc2c(=O)n(Cc3ccccc3)c(=S)[nH]c2c1)N1CCOCC1,0.0%,-12.7%,-28.0%,38.3,-19.7%
COc1ccccc1CN1Cc2cccc3c2[C@@H](CC1=O)[C@H](O)[C@H](O)C3,3.3%,11.3%,-5.5%,19.0,-6.0%
CCOC(=O)c1c(-c2ccccc2)oc2ccc(OCC(O)CNCCN(C)C)cc12 (configuration not stated),18.4µM*,13µM*,u,-102.6*,16.4µM*
CCOCc1c(C(=O)OCC(=O)Nc2ccc(C)c(S(=O)(=O)N(C)C)c2)oc2ccccc12,-0.8%,0.5%,20.6µM*,3.1,u
COc1cc2nc(NC3CCN(C)CC3)nc(N3CCCN(C)CC3)c2cc1OC,9.0%,-3.4%,u,x,u
Cc1ccc(SCCC(=O)NC(C)C)cc1,16.3%,12.2%,3.2%,-8.2,-4.9%
CC(C)c1nnc(NC(=O)C2CCN(C(=O)C(C)(C)C)CC2)s1,x,x,1.0%,x,5.7%
C[C@@H]1CN([C@H](C)CO)C(=O)c2c(c3ccccc3n2C)-c2ccccc2CO[C@H]1CN(C)S(=O)(=O)c1cn(C)cn1,1.4%,12.1%,-18.0%,47.7,2.4%
CCOC(=O)c1cc(-c2ccc3c(c2)OCCO3)nc2c1c(C)nn2CCC#N,-8.6%,-3.3%,11.6µM*,0.0,u
COC(=O)[C@]12CCCCC=C1N(CCc1ccc(OC)c(OC)c1)C(=O)[C@H](CC(=O)NCc1cccc3ccccc13)C2,u,u,9.2µM*,-13.8,10.3µM*
CCOc1ccc(NC(=O)c2ccc3nc(C(C)C)oc3c2)cc1,x,x,16.4µM*,x,20.6µM*
CCCCN(C)CCNC(=O)c1cc2c(-c3cccc(OC)c3)nn(C)c2s1,18.4µM*,23.1µM*,20.6µM*,-86.7*,u
CCOc1ccccc1C(=O)NC1CCN(CC(=O)Nc2cc(OC)ccc2OC)CC1,12.1%,2.6%,16.4µM*,4.2,20.6µM*
S=c1[nH]nc(-c2ccncc2)n1/N=C/c1cccc(Cl)c1,-1.0%,3.5%,-27.7%,35.3,-21.5%
O=S(=O)(c1ccc2c(c1)OCCO2)N1CCC(n2nnc3cc(C(F)(F)F)ccc32)CC1,-22.5%,-18.3%,16.4µM*,-29.5,u
CC1Cc2ccccc2N1C(=O)CCS(=O)(=O)c1cccs1 (configuration not stated),-9.5%,-1.0%,-6.8%,-4.2,-1.8%
COC(=O)c1ccc(CSc2nc3ccc(S(N)(=O)=O)cc3[nH]2)cc1,4.6%,-1.8%,1.1%,-100.6*,-3.9%
SMILES,HT1080NT lethal,HT1080 IDH1KD tx,TDP1 cell noCPT,IL1B secr inh,DT40 TDP1 CPT
COc1ccc(N=C2C(=Nc3ccc(OC)cc3)N(c3ccc(OC)cc3)C(=S)N2c2ccccc2)cc1,u,3.9%,18.4µM*,-20.4,20.6µM*
C/C(=N\NC(N)=S)c1ccc(Cl)s1,-0.3%,-10.5%,4.61µM*,-78.5*,5.17µM*
CC1(C(=O)NS(=O)(=O)c2ccccc2Cl)CCN1C(=O)C1(c2ccc(Cl)cc2)CC1 (configuration not stated),8.5%,8.7%,-21.6%,24.2,1.0%
Cc1cc(C)nc(-c2cccc3c2OC(CNC(=O)C2CCOC2)C3)n1 (configuration not stated),x,x,-12.8%,x,1.2%
Cc1ccc(-c2nnn(CC(=O)N(CC(=O)NC3CCCC3)c3cccc(F)c3)n2)o1,-3.9%,-16.1%,-11.4%,17.0,8.4%
CCCn1c(NCc2ccc3c(c2)OCO3)nc2ccccc21,u,-15.8%,u,u,u
O=C(Cn1c(=O)nc(-c2ccccc2F)c2cc(Cl)ccc21)N1CCN(c2ccccc2F)CC1,x,x,-9.3%,x,-4.3%
CCCCn1c(C(C)NC(=O)CCC)nc2ccccc21 (configuration not stated),1.1%,5.2%,18.4µM*,30.3,u
COc1ccc2[nH]c(=O)c(CN(c3ccc(C)c(C)c3)S(C)(=O)=O)cc2c1,-10.9%,-1.1%,-26.7%,-9.1,-22.4%
Cc1ccc(-n2c(=O)c3c(c4cc(C)ccc4n3C)n(Cc3ccc(F)cc3)c2=O)cc1,x,x,-18.9%,x,-7.9%
CCCCCCOc1ccc(/C(C)=N/NC2=NCCN2)cc1[N+](=O)[O-],-23.5%,-11.2%,10.3µM*,-91.7*,u
Cc1nonc1C(=O)N/N=C/c1ccc([N+](=O)[O-])o1,-30.0%,u,18.4µM*,-1.3,5.8µM*
NC(=O)c1cc(-c2csc(-c3cccnc3)n2)ccc1O,-0.5%,-10.0%,13µM*,u,-23.3%
COc1cc(NC(=O)CSc2nc(-c3ccc(C(C)C)cc3)no2)cc(OC)c1,x,x,u,x,-15.5%
O=C(Nc1ccccc1N1CCN(C(=O)c2ccc(Cl)cc2)CC1)c1cc(Br)ccc1Cl,-1.6%,6.0%,14.6µM*,-12.3,u
